Key:
[1] = tested on: Vero E6 infected with SARS-CoV-2; experiment: morphology score (similarity to uninfected cells); higher = more like uninfected cells; details: 24 h
[2] = tested on: Vero E6 infected with SARS-CoV-2; experiment: SARS-CoV-2 infection rate relative to infected DMSO; higher = more infection, active = 60 or less; details: 24 h

Row | Structure (SMILES) | morphology score [1] | SARS-CoV-2 infection rate [2]
1 | CCCc1nc(C(C)(C)O)c(C(=O)O)n1Cc1ccc(-c2ccccc2-c2nnn[nH]2)cc1 [olmesartan] (10 µM) | 0.0191 | 102% (inactive)
2 | COc1ccc2nc(NC(=O)Nc3ccccc3)sc2c1 [frentizole] (10 µM) | -0.0784 | 114% (inactive)
3 | CCC(=N\O)/C(C)=C/c1ccc(F)cc1 (10 µM) | 0.0411 | 110% (inactive)
4 | CC1(C)CC(=O)c2c(C(F)(F)F)nn(-c3ccc(C(N)=O)c(N[C@H]4CC[C@H](OC(=O)CN)CC4)c3)c2C1 (10 µM) | 0.127 | 108% (inactive)
5 | O=C(/C=C/c1cccnc1)NCCCCC1CCN(C(=O)c2ccccc2)CC1 (0.833333 µM) | -0.0966 | 94% (inactive)
6 | CCCCCCCCCCCCCCCC[n+]1ccn(Cc2ccccc2)c1C (0.833333 µM) | 0.0516 | 104% (inactive)
7 | O=C(O)C[CH2][Ge](=[O])[O][Ge](=[O])[CH2]CC(=O)O [propagermanium] (10 µM) | 0.128 | 94% (inactive)
8 | COC(=O)C1=CO[C@@H](O[C@@H]2O[C@H](CO)[C@@H](O)[C@H](O)[C@H]2O)[C@@H]2C(CO)=CC[C@H]12 [geniposide] (10 µM) | -0.322 | 116% (inactive)
9 | Cc1cc(I)ccc1Nc1c(C(=O)NOCC2CC2)cc(F)c(F)c1F (10 µM) | 0.0652 | 113% (inactive)
10 | C=C1C(=O)O[C@@H]2[C@H]3C(C)=CC[C@@]34O[C@@]4(C)CC[C@@H]12 [arglabin] (10 µM) | 0.144 | 68% (inactive)
11 | Cn1c(=O)cc(N2CCC[C@@H](N)C2)n(Cc2cc(F)ccc2C#N)c1=O [trelagliptin] (10 µM) | 0.194 | 99% (inactive)
12 | C(=C\c1ccccc1)/CN1CCN(CCOC(c2ccccc2)c2ccccc2)CC1 (10 µM) | 0.33 | 82.5% (inactive)
13 | CC(C)OC(=O)C1=CN(C(=O)c2ccc(F)c(F)c2)CC(C)(C)c2c1[nH]c1ccccc21 (10 µM) | 0.0521 | 100% (inactive)
14 | Cc1cc(C)c(NC(=O)C2CC3CCC2C3)c(C)c1 (stereo unspecified) (10 µM) | -0.102 | 102% (inactive)
15 | CNC(=O)c1cc(Oc2ccc(NC(=O)Nc3ccc(Cl)c(C(F)(F)F)c3)cc2)ccn1 [sorafenib] (0.833333 µM) | -0.246 | 118% (inactive)
16 | COc1cc2c(cc1OC)CN(CCc1ccc(NC(=O)c3cc(OC)c(OC)cc3NC(=O)c3cnc4ccccc4c3)cc1)CC2 [tariquidar] (10 µM) | -0.0369 | 108% (inactive)
17 | C1N2CN3CN1CN(C2)C3 [methenamine] (10 µM) | 0.11 | 100% (inactive)
18 | O=C(NC[C@H](O)CO)c1ccncc1Nc1ccc(I)cc1F (0.833333 µM) | -0.139 | 114% (inactive)
19 | Cc1ccc(F)c(NC(=O)Nc2ccc(-c3cccc4[nH]nc(N)c34)cc2)c1 [linifanib] (10 µM) | -0.188 | 118% (inactive)
20 | Cc1cc(Nc2ncnc3ccc(NC4=NC(C)(C)CO4)cc23)ccc1Oc1ccn2ncnc2c1 [tucatinib] (0.833333 µM) | -0.0894 | 114% (inactive)
21 | COc1ccc(C(=O)NCc2ccc(OCCN(C)C)cc2)cc1OC [itopride] (10 µM) | 0.19 | 90.5% (inactive)
22 | Oc1cccc(O)c1 [resorcinol] (10 µM) | 0.0503 | 110% (inactive)
23 | CCCCC1(COC(=O)CCC(=O)O)C(=O)N(c2ccccc2)N(c2ccccc2)C1=O [suxibuzone] (10 µM) | 0.183 | 94.5% (inactive)
24 | Nc1ncnc2c1c(-c1ccc(Oc3ccccc3)cc1)nn2C1CCCC1 (10 µM) | -0.00746 | 122% (inactive)
25 | COc1ccc(N(C)c2nc(C)nc3ccccc23)cc1 [verubulin] (10 µM) | -0.0973 | 95% (inactive)
26 | O=C(/C=C/c1ccc(O)c(O)c1)O[C@@H]1C[C@](O)(C(=O)O)C[C@@H](O)[C@H]1O [chlorogenic-acid] (10 µM) | 0.0432 | 112% (inactive)
27 | COC(=O)[C@H](c1ccccc1Cl)N1CCc2sccc2C1 [clopidogrel] (10 µM) | 0.229 | 99% (inactive)
28 | CCOc1nc2cccc(C(=O)OC(C)OC(=O)OC3CCCCC3)c2n1Cc1ccc(-c2ccccc2-c2nn[nH]n2)cc1 (stereo unspecified) [candesartan-cilexetil] (10 µM) | 0.13 | 92.5% (inactive)
